# Bioassay records from PubChem.
# CHT block = inhibits the human high affinity choline transporter | Q9GZV3 | CHT-expressing cells, membrane potential dye, choline response; active compounds read low | B-score at 10 µM | 310,000 compounds, 0.86% hits | AID 488975;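 active means B-score over 3 SD under the library average, and starting fluorescence ratio not unusually high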;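 further: choline stimulus applied at its EC90 after an EC20 pre-addition; B-score computed on integrated fluorescence ratio after choline addition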
# Target sequence (Q9GZV3 whole entry, looked up): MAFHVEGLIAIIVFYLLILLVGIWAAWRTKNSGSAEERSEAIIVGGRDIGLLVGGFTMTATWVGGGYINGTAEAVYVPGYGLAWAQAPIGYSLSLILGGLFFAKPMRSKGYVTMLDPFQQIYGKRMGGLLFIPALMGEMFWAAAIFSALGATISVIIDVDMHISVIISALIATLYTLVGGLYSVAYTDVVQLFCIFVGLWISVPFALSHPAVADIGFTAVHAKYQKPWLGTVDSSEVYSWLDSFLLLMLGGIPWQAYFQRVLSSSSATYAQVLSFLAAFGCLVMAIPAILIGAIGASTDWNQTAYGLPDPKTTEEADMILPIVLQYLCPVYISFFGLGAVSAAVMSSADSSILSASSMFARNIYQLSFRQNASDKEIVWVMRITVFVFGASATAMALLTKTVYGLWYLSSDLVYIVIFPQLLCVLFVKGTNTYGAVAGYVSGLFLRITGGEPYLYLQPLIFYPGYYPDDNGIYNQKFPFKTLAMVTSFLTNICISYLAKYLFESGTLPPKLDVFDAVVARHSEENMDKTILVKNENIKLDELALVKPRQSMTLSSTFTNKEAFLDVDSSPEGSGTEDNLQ
# TAG inh = inhibitors of triacylglycerol accumulation | H9c2 cells, Nile Red lipid (TAG) fluorescence; cells loaded with 200 µM oleic acid | inhibition, % at 12.5 µM | 230,000 compounds, 0.66% hits | AID 651582;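 active means pattern-corrected inhibition of lipid staining of at least 50% with the nuclear-stain viability signal not falling by more than 50%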;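 further: 0% = DMSO wells and 100% = triacsin C control wells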
# CHT allo act = allosteric activators of human choline transporter CHT. 310,000 compounds, 0.49% hits. Q9GZV3. AID 488977. CHT-expressing cells, membrane potential dye, choline EC20; active compounds read high; LV-AA mutant CHT in HEK293 cells. B-score at 10 µM;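 active means initial fluorescence not abnormally high and integrated response B-score, plate-corrected, over 3 SD above library mean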
# MIN6 prolif = MIN6 beta-cell proliferation induction | MIN6 cells proliferation, ATPlite luminescence, 48 h; cells starved in 0.2% serum; 100% = growth in 10% serum | proliferation, % at 10 µM | 330,000 compounds, 0.29% hits;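 active means compounds whose signal lies at least 3.5 SD above the mean of all wells on their plate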;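 further: 0% = DMSO-treated cells in low-serum medium and 100% = 10% serum control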
# H9c2 TAG conf = confirmation of triacylglycerol accumulation inhibitors | shares compounds with TAG inh | H9c2 lipid accumulation, Nile Red fluorescence; cells loaded with 200 µM oleic acid | inhibition, % at 12.5 µM | 990 compounds, 71% hits | AID 651629;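 active means mean inhibition across replicates of 40% or more; inactive means mean inhibition below 40%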;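 further: plate controls were DMSO only wells for no effect and Triacsin C treated wells for full effect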
# * = called active by the depositor; i = inactive; / = no result given. This is a sample that favours compounds with a hit; in the whole collection about 1.7% have one here.
SMILES,CHT block,TAG inh,CHT allo act,MIN6 prolif,H9c2 TAG conf
FC(F)Oc1ccc(-c2csc(NNC3=NCCCCC3)n2)cc1,i,119*,i,-5,125*
CCn1c(SCc2nnc(-c3ccccc3)o2)nnc1-c1ccc(S(=O)(=O)N2CCCC2)cc1,i,/,i,0,/
O=C(Nc1ccccc1N1CCCCC1)c1ncoc1-c1ccc(F)cc1,i,55*,i,-2,43*
COc1ccccc1N1CCN(/N=C/C=C/c2ccccc2[N+](=O)[O-])CC1,i,4,i,-1,/
Cc1ccc2[nH]c(-c3ccccc3)cc(=O)c2c1,i,53*,i,-8,58*
CC(C)OCCCNC(=O)C1CCC(CNS(=O)(=O)c2ccccc2)CC1 (centres undefined),i,/,i,0,/
Cc1ccc(/C=N/NC(=O)c2cc(-c3cccnc3)nc3ccccc23)cc1,i,57*,i,-3,49*
CCOc1ccc2nc(NC(=O)CN3CCN(C)CC3)sc2c1,i,68*,i,-3,38
O=C1OC(O)c2cccc3cccc1c23 (centres undefined),/,5,/,/,/
O=C(NCC1CCCO1)c1cc([N+](=O)[O-])ccc1N1CCC(Cc2ccccc2)CC1 (centres undefined),/,1,/,-2,/
Oc1ccc(Nc2nc(NCC3CCCO3)c3ccccc3n2)cc1 (centres undefined),/,50*,/,-3,25
Cc1c(C#N)c(O)n(CCO)c(=O)c1N=Nc1ccc2c(c1)COC2=O,i,85*,i,-1,94*
O=C(CSc1nc(N2CCCCC2)nc(N2CCCCC2)n1)N1CCN(c2ccccc2)CC1,/,60*,/,/,27
CC(C)(C)c1ccc(Oc2ccc(NC(=O)c3ccccc3C(=O)O)cn2)cc1,i,62*,i,1,6
COc1cccc(NC(=O)N2CCc3nc(Nc4ccc(C(C)C)cc4)ncc3C2)c1,/,71*,/,/,83*
O=C(CSc1nc(Nc2ccccc2)nc(N2CCOCC2)n1)N1CCCC1,i,71*,i,-2,41*
Cc1ccc(CNC(=O)c2ccc(N3CCC4(CC3)CC(c3ccccc3)=NO4)c(NC(=O)c3ccc(Cl)c([N+](=O)[O-])c3)c2)cc1,i,51*,i,-3,37
Cc1ccccc1OCC(=O)Nc1ccc2[nH]ncc2c1,i,1,i,0,/
O=C(Nc1ccc(-c2csc(Nc3ccccc3)n2)cc1)c1cccc(C(F)(F)F)c1,i,75*,i,-8,83*
CCCCCCN(C(=O)CCCCCN1C(=O)NC(c2ccc([N+](=O)[O-])cc2)C(C(=O)OCc2ccccc2)=C1C)C(C(=O)NCCCC)C1CCCCC1 (centres undefined),/,66*,/,/,56*
COc1ccc(COc2cc(-c3cccc(OC)c3)nc3ccc(NC(=O)c4ccccc4)cc23)cc1,i,/,i,-3,/
Cc1ccc(-n2nc(C)c3c(C)c(CCC(=O)Nc4ccc(CN5CCCC5)cc4)c(C)nc32)cc1,i,65*,i,-6,59*
O=C(CN1C(=O)NC2(CCCC2)C1=O)OCc1c(F)cccc1Cl,i,-32,i,2,/
C=CCn1c(N)c(C(=O)Nc2ccccc2)c2nc3ccccc3nc21,i,78*,i,2,88*
CC(C)Sc1nnc(NC(=O)c2ccco2)s1,i,55*,i,0,18
SMILES,CHT block,TAG inh,CHT allo act,MIN6 prolif,H9c2 TAG conf
CCOc1cc(C(=O)N/N=C/c2cn(-c3ccccc3)nc2-c2cc3ccccc3o2)cc(OCC)c1OCC,/,59*,/,/,63*
CC(Sc1nc(NCc2ccccc2)nc(N2CCOCC2)n1)C(=O)Nc1ccccc1 (centres undefined),i,70*,i,-1,47*
COc1ccc(Oc2nc(-c3ccccn3)nc3ccccc23)cc1,i,62*,i,-2,53*
Cc1ccc(-n2nc(C(=O)NCc3ccc(C)o3)c3c4ccccc4n(C)c3c2=O)cc1,i,53*,i,0,21
CC(C)(C)c1csc(NC(=O)Cc2cccs2)n1,i,14,i,-1,/
CN(C)C(=S)SCCn1c(N)nc(N(C)C)nc1=O,i,4,i,1,/
Cc1sc2nc(CN3CCCC3)nc(N3CCN(S(=O)(=O)c4cccc(F)c4)CC3)c2c1C,/,18,/,-8,/
Cc1ccc(C(C(=O)NC2CCCCC2)N(C(=O)CCCC(=O)Nc2ccccn2)c2ccc3c(c2)OCCO3)cc1 (centres undefined),i,/,i,-3,/
COc1ccc(CNC(=O)C[C@H]2C[C@H](C(=O)N3CCCCC3)[C@@]3(CCc4ccccc4)c4[nH]c5ccc(Cl)cc5c4CCN3C2=O)cc1OC,/,53*,/,/,84*
COCCn1cnc2c(c1=O)c1nc3ccccc3nc1n2/N=C/c1ccc(OC)c(OC)c1,i,68*,i,-4,88*
O=C(NCCOc1nc(N2CCOCC2)nc(N2CCOCC2)n1)Nc1ccccc1,i,54*,i,-2,30
COc1ccc(Cl)cc1-c1cc(C(=O)NCC2CCCCC2)[nH]n1,/,53*,/,/,-6
CCCCCCN1C[C@H](O)[C@@H](n2cc(C3CC3)nn2)C[C@@H]1c1ccc(OC)cc1,/,0,/,/,/
CC1(C)Cc2nc3sc4c(SCC(=O)NCc5ccco5)ncnc4c3cc2CO1,i,54*,i,-2,47*
CC(=O)NC(CC(=O)OC(C)C(=O)Nc1ncc(Cl)cc1Cl)c1ccccc1 (centres undefined),i,-11,i,2,/
c1ccc(OCCNc2nc(NCC3CC3)nc3cc(-c4ccccc4)sc23)cc1,/,57*,/,/,41*
COc1ccc(C(=O)Nn2c(SCc3ccc([N+](=O)[O-])cc3)nc3ccccc3c2=O)cc1,i,/,i,-5,/
COc1ccccc1C(=O)NCC(=O)OCCCOC(=O)CNC(=O)c1ccccc1OC,i,-8,i,-4,/
CC1(CNC(=O)C(=O)NCC2(C)CO2)CO1 (centres undefined),/,10,/,/,/
COC(=O)C=C1CCC2C3CCC4=CC(=O)C(Br)CC4(C)C3C(=O)CC12C (centres undefined),/,63*,/,/,85*
Cc1c(N=C(N)/N=C(\N)Nc2ccc(Br)cc2)c(=O)n(-c2ccccc2)n1C,i,/,i,-1,/
